# Data from paper PMC9928087, “Plasmids manipulate bacterial behaviour through translational regulatory crosstalk”.
# Numbering of substitutions follows the chain as printed.
# What was measured:
# RsmQ [1] = molecular target: T1, RsmQ (Pseudomonas fluorescens SBW25 plasmid …, UniProt UPI00015066B5 1-62); assay: SPR (ReDCaT); 100 nM protein; HBS-EP+ (10 mM HEPES, 150 mM NaCl, 3 mM EDTA, 0.05% v/v Tween 20, pH 7.4), 20 C, Biacore 8K, ReDCaT SA chip; high values mean tight binding; details: protein: recombinant, tags: C-terminal TEV site + 6xHis, chain copies: 2
# T1 sequence: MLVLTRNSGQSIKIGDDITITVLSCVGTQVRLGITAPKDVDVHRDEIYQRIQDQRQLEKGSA
# RsmQ [2] = molecular target: T1, RsmQ; assay: SPR (ReDCaT); HBS-EP+ (10 mM HEPES, 150 mM NaCl, 3 mM EDTA, 0.05% v/v Tween 20, pH 7.4), 20 C, Biacore 8K, ReDCaT SA chip; high values mean tight binding; details: protein: recombinant, tags: C-terminal TEV site + 6xHis, chain copies: 2
# RsmQ H43A = molecular target: T2, RsmQ H43A (Pseudomonas fluorescens SBW25 plasmid …, UniProt UPI00015066B5 1-62, H43A); assay: SPR (ReDCaT); 100 nM protein; HBS-EP+ (10 mM HEPES, 150 mM NaCl, 3 mM EDTA, 0.05% v/v Tween 20, pH 7.4), 20 C, Biacore 8K, ReDCaT SA chip; high values mean tight binding; details: protein: recombinant; tags: C-terminal TEV site + 6xHis; chain copies: 2; structured_DNA
# T2 sequence: T1 sequence with H43A
# RsmQ R44A = molecular target: T3, RsmQ R44A (Pseudomonas fluorescens SBW25 plasmid …, UniProt UPI00015066B5 1-62, R44A); assay: as above; details: protein: recombinant; tags: C-terminal TEV site + 6xHis; chain copies: 2; structured_DNA
# T3 sequence: T1 sequence with R44A
# RsmE = molecular target: T4, RsmE (Pseudomonas fluorescens SBW25, UniProt A0ACA7PAD1 1-74); assay: as above; details: protein: recombinant; tags: His tag (pET28a NdeI/XhoI); chain copies: 2; structured_DNA
# T4 sequence: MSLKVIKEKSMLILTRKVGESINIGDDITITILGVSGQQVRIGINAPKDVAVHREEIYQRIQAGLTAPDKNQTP
# RsmQ [3] = molecular target: T1, RsmQ; assay: SPR (ReDCaT); 100 nM protein, run beside RsmE; HBS-EP+ (10 mM HEPES, 150 mM NaCl, 3 mM EDTA, 0.05% v/v Tween 20, pH 7.4), 20 C, Biacore 8K, ReDCaT SA chip; high values mean tight binding; details: protein: recombinant; tags: C-terminal TEV site + 6xHis; chain copies: 2; structured_DNA
sequence,measurement,setting,value
CCGCGCACGAAGCGCAAAC,binding signal,RsmQ [1]; structured_DNA,24.9 ± 0.641 %Rmax
CAGGAACGGACAGAGC,binding signal,RsmQ [1]; ssDNA,6.27 ± 1.5 %Rmax
GCCCTGTGTCCACGGATTGGCACAA,binding signal,RsmQ [2]; structured_DNA,82.5 ± 1.12 %Rmax
CCGCGCACGGAAGCGCAACGGAAC,binding signal,RsmQ [1]; structured_DNA,70 ± 0.746 %Rmax
same,binding signal,RsmQ H43A,51.14 ± 0.26 %Rmax
same,binding signal,RsmQ R44A,38.8 ± 0.461 %Rmax
AATGTCGCAGGATGCGATTCATCAG,binding signal,RsmQ [2]; ssDNA,62.7 ± 2.27 %Rmax
TTCATCAGGATGATGAAAAGGAATAC,binding signal,RsmQ [2]; ssDNA,80.5 ± 1.97 %Rmax
CAGGACAGGACAGAGC,binding signal,RsmQ [1]; ssDNA,4.87 ± 0.902 %Rmax
CCGCGCATGGAAGCGCAAAC,binding signal,RsmQ [1]; structured_DNA,113.5 ± 0.537 %Rmax
same,binding signal,RsmE,30.1 ± 0.204 %Rmax
same,binding signal,RsmQ [3],107 ± 6.88 %Rmax
CAAGGAGACAGAGCAACAGGA,binding signal,RsmQ [1]; ssDNA,3.14 ± 0.795 %Rmax
CCGCGCAGGAAGCGCAAAC,binding signal,RsmQ [1]; structured_DNA,94.4 ± 1.28 %Rmax
same,binding signal,RsmQ H43A,43.9 ± 0.798 %Rmax
same,binding signal,RsmQ R44A,22.1 ± 0.676 %Rmax
same,binding signal,RsmQ [3],98.6 ± 6.21 %Rmax
CCGCGCACGGAAGCGCAAAC,binding signal,RsmQ [1]; structured_DNA,68.3 ± 0.752 %Rmax
same,binding signal,RsmQ H43A,50.72 ± 0.382 %Rmax
same,binding signal,RsmQ R44A,41.38 ± 0.372 %Rmax
same,binding signal,RsmE,-4.31 ± 0.212 %Rmax
same,binding signal,RsmQ [3],49.1 ± 0.724 %Rmax
GGAATACAGGGACTAGGGAAAAAAT,binding signal,RsmQ [2]; ssDNA,3.83 ± 1.08 %Rmax
CCGCGCCCGGAAGCGCAAAC,binding signal,RsmQ [1]; structured_DNA,7.21 ± 0.838 %Rmax
GCAACAACACGGACACGTAGGATT,binding signal,RsmQ [2]; ssDNA,3.78 ± 1.57 %Rmax
CCGCGCACTGAAGCGCAAAC,binding signal,RsmQ [1]; structured_DNA,1.69 ± 0.298 %Rmax
CTGCCAGGATGGCGGAGTGAAATGG,binding signal,RsmQ [2]; ssDNA,16.2 ± 1.37 %Rmax
ATGGACGTCGCGCAGGAAGCGCAAA,binding signal,RsmQ [2]; structured_DNA,83.5 ± 1.31 %Rmax
CCGCGCCGGAAGCGCAGGAAC,binding signal,RsmQ [1]; structured_DNA,28.8 ± 0.617 %Rmax
same,binding signal,RsmQ H43A,12.8 ± 0.157 %Rmax
same,binding signal,RsmQ R44A,3.8 ± 0.253 %Rmax
CCGCGCAGGGAAGCGCAAAC,binding signal,RsmQ [1]; structured_DNA,106.2 ± 0.739 %Rmax
same,binding signal,RsmE,47.5 ± 0.0552 %Rmax
same,binding signal,RsmQ [3],90.1 ± 4.07 %Rmax
CAGGAAAGGACAGAGCACGGA,binding signal,RsmQ [1]; ssDNA,10.1 ± 0.715 %Rmax
CCGCGCTCGGAAGCGCAAAC,binding signal,RsmQ [1]; structured_DNA,4.59 ± 0.514 %Rmax
CCATCAAGGAACGATGGTTCGAAGG,binding signal,RsmQ [2]; ssDNA,11.7 ± 0.382 %Rmax
